The values that follow come from ChEMBL document CHEMBL2218924, “A broad activity screen in support of a chemogenomic map for kinase signalling research and drug discovery” (Biochem J, 2013).

In test [1] the target is T1, Ephrin type-A receptor 3 (Homo sapiens) (UniProt P29320).
T1 sequence (whole entry): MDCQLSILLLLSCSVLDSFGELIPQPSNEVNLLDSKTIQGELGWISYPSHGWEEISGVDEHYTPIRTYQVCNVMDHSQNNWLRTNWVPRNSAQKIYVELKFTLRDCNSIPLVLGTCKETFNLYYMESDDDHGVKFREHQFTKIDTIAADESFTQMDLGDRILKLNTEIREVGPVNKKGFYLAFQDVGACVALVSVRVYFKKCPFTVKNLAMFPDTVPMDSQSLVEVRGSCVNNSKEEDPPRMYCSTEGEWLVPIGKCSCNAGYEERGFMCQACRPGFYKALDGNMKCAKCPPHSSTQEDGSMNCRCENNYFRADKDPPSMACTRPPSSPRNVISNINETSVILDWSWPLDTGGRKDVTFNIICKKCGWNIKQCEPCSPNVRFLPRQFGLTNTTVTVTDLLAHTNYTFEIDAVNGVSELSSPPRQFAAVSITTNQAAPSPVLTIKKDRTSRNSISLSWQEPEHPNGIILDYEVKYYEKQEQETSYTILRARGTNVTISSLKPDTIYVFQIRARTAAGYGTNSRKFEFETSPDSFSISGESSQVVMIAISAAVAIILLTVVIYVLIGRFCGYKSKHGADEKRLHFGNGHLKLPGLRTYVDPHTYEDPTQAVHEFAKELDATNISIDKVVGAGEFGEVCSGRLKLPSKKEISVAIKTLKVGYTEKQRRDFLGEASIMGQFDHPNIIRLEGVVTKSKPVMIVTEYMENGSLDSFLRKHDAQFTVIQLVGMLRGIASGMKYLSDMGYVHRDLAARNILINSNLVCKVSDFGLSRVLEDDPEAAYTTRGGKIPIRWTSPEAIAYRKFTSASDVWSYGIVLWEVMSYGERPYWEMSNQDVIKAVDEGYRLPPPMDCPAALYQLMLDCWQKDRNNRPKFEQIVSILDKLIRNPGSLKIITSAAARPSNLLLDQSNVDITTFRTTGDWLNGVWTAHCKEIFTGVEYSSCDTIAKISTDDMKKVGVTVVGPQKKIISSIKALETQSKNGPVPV
Particulars: at 10 µM.

Test [2] deals with Ephrin type-A receptor 4 (Homo sapiens) (UniProt P54764). Particulars: at 1 µM.
Test [3] has the same target. Particulars: at 10 µM.
In test [4] the target is Ephrin type-A receptor 5 (Homo sapiens) (UniProt P54756). The conditions noted are these: at 1 µM.
For test [5] the target is unchanged. Particulars: at 10 µM.
For test [6], the target named is Ephrin type-A receptor 7 (Homo sapiens) (UniProt Q15375). Particulars: at 1 µM.
For test [7] the target is unchanged. The conditions noted are these: at 10 µM.
For test [8], the target named is T2, Ephrin type-A receptor 8 (Homo sapiens) (UniProt P29322).
T2 sequence (whole entry): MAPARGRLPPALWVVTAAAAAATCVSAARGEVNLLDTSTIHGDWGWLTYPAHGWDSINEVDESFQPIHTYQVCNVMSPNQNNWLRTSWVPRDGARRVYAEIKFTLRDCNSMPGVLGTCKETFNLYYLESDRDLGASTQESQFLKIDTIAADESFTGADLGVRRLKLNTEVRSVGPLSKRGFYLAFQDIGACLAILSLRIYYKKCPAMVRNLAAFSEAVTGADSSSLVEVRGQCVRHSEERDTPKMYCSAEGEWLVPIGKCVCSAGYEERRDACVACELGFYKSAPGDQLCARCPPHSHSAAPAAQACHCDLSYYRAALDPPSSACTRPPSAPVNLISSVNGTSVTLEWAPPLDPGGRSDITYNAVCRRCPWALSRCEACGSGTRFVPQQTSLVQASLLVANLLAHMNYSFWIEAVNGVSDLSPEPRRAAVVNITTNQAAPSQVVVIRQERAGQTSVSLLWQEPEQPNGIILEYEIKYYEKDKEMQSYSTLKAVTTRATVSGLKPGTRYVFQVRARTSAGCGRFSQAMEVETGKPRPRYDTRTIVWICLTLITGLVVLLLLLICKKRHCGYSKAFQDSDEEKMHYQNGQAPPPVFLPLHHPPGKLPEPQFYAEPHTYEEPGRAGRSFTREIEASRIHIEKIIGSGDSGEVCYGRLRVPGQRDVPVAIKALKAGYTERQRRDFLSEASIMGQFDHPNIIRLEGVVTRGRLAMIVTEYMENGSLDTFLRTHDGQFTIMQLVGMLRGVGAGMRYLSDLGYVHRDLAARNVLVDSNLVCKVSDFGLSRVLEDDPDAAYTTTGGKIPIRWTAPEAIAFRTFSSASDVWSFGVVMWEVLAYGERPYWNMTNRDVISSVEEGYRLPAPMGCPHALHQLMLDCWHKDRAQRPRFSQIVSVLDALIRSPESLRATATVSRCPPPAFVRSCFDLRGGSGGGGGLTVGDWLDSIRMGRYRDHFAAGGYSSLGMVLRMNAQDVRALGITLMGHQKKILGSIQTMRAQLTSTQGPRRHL
Particulars: at 1 µM.

Test [9] addresses T2, Ephrin type-A receptor 8 (Homo sapiens). The conditions noted are these: at 10 µM.
Test [10] addresses T3, Ephrin type-B receptor 1 (Homo sapiens) (UniProt P54762).
T3 sequence (whole entry): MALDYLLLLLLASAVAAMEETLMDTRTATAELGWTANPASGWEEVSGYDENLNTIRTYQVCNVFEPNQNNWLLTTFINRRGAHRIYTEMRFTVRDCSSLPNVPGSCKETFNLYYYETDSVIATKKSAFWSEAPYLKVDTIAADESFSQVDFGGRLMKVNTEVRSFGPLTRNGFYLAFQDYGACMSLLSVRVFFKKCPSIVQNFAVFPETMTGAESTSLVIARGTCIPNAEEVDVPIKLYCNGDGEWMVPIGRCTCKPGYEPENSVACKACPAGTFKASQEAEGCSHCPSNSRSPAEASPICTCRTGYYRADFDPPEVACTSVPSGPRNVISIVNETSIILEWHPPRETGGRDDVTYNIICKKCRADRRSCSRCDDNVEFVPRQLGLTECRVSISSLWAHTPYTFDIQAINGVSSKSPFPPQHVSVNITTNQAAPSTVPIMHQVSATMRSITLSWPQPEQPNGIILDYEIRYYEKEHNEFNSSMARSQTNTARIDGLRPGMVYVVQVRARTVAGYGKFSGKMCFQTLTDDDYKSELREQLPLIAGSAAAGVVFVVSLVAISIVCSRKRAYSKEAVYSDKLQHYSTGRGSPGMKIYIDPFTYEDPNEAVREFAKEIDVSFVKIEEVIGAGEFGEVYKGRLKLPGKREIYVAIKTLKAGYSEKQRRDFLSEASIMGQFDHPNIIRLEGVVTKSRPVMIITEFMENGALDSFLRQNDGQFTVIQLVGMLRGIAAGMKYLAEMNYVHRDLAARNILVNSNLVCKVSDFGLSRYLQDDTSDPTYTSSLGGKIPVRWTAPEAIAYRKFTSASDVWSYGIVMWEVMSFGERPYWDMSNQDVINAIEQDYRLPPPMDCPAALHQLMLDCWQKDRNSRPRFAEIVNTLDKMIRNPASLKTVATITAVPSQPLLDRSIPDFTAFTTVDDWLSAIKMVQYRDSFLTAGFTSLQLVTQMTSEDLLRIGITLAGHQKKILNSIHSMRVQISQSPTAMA
Particulars: at 1 µM.

Ephrin type-A receptor 4 (Homo sapiens), sequence (P54764 whole entry): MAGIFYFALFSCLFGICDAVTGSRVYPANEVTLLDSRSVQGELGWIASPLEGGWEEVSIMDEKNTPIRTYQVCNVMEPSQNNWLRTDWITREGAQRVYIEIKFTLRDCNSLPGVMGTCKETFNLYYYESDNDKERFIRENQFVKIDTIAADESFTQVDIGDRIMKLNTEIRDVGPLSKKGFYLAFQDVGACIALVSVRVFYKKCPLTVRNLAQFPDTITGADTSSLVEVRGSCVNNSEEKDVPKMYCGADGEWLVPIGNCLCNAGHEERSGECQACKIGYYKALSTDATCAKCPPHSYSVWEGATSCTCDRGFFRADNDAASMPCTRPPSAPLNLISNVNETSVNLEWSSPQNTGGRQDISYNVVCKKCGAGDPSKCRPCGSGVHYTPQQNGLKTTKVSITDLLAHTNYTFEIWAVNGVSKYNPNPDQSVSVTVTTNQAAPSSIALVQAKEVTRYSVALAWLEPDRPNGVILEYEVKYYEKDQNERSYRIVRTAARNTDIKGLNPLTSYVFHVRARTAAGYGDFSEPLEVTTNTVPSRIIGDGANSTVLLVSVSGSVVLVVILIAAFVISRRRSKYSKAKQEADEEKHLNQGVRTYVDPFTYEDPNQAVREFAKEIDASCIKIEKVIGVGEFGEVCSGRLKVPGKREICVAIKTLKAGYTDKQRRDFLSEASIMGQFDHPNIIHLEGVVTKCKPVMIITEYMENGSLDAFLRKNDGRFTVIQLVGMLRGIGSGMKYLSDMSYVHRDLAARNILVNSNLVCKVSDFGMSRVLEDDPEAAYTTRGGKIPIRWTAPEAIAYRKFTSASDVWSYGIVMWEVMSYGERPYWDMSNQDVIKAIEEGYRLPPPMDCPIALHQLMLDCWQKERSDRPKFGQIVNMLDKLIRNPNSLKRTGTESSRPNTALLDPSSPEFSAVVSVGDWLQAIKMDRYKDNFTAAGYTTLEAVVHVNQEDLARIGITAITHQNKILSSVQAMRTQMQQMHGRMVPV
Ephrin type-A receptor 5 (Homo sapiens), sequence (P54756 whole entry): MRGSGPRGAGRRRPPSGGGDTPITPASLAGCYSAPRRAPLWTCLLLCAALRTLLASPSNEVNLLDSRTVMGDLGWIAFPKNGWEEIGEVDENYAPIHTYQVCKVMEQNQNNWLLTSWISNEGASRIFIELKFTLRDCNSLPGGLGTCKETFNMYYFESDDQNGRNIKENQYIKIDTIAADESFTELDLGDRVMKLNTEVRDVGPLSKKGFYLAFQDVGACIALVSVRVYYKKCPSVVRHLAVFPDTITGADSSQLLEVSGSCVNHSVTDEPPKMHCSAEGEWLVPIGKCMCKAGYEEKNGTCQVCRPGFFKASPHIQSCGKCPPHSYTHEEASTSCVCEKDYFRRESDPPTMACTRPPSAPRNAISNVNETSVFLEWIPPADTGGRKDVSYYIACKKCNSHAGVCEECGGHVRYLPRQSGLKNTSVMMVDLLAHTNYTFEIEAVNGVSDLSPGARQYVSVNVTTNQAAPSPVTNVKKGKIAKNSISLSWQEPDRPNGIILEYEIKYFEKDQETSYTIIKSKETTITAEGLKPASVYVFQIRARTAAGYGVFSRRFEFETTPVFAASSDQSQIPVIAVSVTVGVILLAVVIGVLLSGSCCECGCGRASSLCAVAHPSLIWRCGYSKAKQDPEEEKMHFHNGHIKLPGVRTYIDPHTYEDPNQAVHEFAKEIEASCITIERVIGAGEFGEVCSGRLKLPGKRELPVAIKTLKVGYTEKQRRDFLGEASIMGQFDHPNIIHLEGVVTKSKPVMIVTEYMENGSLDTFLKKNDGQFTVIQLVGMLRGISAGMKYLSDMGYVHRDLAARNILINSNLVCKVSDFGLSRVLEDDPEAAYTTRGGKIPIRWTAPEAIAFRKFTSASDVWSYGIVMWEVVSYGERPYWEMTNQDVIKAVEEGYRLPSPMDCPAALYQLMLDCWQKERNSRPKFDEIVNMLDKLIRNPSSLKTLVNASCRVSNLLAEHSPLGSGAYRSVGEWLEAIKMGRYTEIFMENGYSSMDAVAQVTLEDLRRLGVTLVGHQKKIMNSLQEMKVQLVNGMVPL
Ephrin type-A receptor 7 (Homo sapiens), sequence (Q15375 28-998 limits assumed): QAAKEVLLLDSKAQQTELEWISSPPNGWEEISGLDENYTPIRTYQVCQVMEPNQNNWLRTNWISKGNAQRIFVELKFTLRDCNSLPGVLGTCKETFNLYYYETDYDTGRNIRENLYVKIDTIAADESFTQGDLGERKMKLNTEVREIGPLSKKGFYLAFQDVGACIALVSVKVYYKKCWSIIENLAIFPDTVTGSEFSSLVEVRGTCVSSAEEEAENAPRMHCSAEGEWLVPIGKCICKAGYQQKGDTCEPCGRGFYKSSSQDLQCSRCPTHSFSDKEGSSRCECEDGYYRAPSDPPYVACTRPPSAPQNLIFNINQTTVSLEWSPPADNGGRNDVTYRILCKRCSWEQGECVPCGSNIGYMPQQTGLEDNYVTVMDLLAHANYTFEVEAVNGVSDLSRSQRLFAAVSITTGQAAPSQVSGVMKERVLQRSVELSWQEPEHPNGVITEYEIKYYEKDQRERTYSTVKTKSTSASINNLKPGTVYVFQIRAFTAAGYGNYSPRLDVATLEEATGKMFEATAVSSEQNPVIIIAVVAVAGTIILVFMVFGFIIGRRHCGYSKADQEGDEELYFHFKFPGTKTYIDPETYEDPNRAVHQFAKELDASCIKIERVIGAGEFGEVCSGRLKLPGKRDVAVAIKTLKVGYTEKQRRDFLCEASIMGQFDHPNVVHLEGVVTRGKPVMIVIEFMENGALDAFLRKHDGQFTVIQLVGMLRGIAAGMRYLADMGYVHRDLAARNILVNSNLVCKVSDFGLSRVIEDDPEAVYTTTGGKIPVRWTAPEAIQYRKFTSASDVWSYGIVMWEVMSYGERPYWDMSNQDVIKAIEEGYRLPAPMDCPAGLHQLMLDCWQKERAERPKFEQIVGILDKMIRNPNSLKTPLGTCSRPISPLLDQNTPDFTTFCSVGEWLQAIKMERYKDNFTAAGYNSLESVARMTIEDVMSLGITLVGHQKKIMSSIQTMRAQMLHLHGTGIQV

On to `O=C1NC(=O)/C(=C\c2ccc3nccnc3c2)S1`, for which the residual activity in test [1] came out at 87%; in test [2], 108%; in test [3], 106%; in test [4], 132%; in test [5], 101%; in test [6], 97%. Also, the residual activity in [7] was found to be 94%; in test [8], 88%; in test [9], 94%; in [10], 115%.

What is called residual activity is the signal under treatment as a percentage of the control signal.
